Reference: PubChem BioAssay (NCATS)
Inconclusive results are not listed. The source made the active and inactive calls. Calls come from the whole dose curve; as a rule, active = well fitted curve in the direction sought with a large enough effect; inconclusive = small, poorly fitted or top-dose-only effect, or another doubt; inactive = no such curve, though single readings can be large; an effect the other way counts as inactive or inconclusive.

Tests used:
[1] = NS1 protein of Zika virus - qHTS assay to identify small molecule inhibitors in human HEK 293 cells (AID 1347053); note: nearly all actives have a fitted effect of over 55% in size; note: potency is the fitted concentration of half-maximal effect
Outline: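 Compound-treated (1 h pre-infection) HEK 293 cells infected with ZIKV MR766, MOI = 0.5; after 24 h at 37 C, NS1 read by TR-FRET; data normalized to uninfected and infected controls.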

[2] = qHTS of pediatric cancer cell lines to identify multiple opportunities for drug repurposing: Primary screen for TC32 cells (AID 1347089); note: nearly all actives have a fitted effect of over 60% in size
Outline: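 TC32 cells, 500-1,000/well in growth medium, compound-treated 48 h at 37 °C; viability from CellTiter-Glo luminescence. Primary screen: MIPE 11-point (0.78 nM–46 µM final), NPC 8-point (0.59 nM–46 µM final); confirmatory at 11-point dilutions.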

[3] = qHTS of pediatric cancer cell lines to identify multiple opportunities for drug repurposing: Primary screen for DAOY cells (AID 1347090); note: nearly all actives have a fitted effect of over 55% in size; note: potency is the fitted concentration of half-maximal effect
Outline: (§1)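 Eight- or eleven-point concentration series, 48 h treatment at 37 degrees C in growth media; readout CellTiter-Glo luminescence. Potency and efficacy were taken from the concentration-response curves.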

[4] = qHTS of pediatric cancer cell lines to identify multiple opportunities for drug repurposing: Primary screen for SJ-GBM2 cells (AID 1347091); note: potency is the fitted concentration of half-maximal effect
Outline: as §1

[5] = qHTS of pediatric cancer cell lines to identify multiple opportunities for drug repurposing: Primary screen for A673 cells (AID 1347092); note: nearly all actives have a fitted effect of over 45% in size; note: potency is the fitted concentration of half-maximal effect
Outline: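 A673 cells (500-1,000 cells/well) were treated 48 hours at 37 degrees C with compounds at 11-point (0.78 nM to 46 µM) or 8-point (0.59 nM to 46 µM) dilutions. Viability read by CellTiter-Glo luminescence; concentration-response curves fitted.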

[6] = qHTS of pediatric cancer cell lines to identify multiple opportunities for drug repurposing: Primary screen for BT-37 cells (AID 1347094); note: potency is the fitted concentration of half-maximal effect
Outline: (§2)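 CRCs from 8- or 11-point titrations (lowest final 0.59 nM NPC, 0.78 nM MIPE). Cell viability: CellTiter-Glo after 48 h incubation, 15 min room-temperature development, luminescence imaging.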

[7] = qHTS of pediatric cancer cell lines to identify multiple opportunities for drug repurposing: Primary screen for U-2 OS cells (AID 1347096); note: nearly all actives have a fitted effect of over 50% in size
Outline: (§3)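 Cells (500-1,000/well) in growth media were settled 5 h at 37 degrees C, then given compounds for 48 h. Viability was read as CellTiter-Glo luminescence. Primary runs used MIPE at 11 points (0.78 nM-46 µM) and NPC at 8 points (0.59 nM-46 µM); follow-ups used 11 points.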

[8] = qHTS of pediatric cancer cell lines to identify multiple opportunities for drug repurposing: Primary screen for NB1643 cells (AID 1347099); note: nearly all actives have a fitted effect of over 50% in size; note: potency is the fitted concentration of half-maximal effect
Outline: as §2

[9] = qHTS of pediatric cancer cell lines to identify multiple opportunities for drug repurposing: Primary screen for LAN-5 cells (AID 1347100); note: potency is the fitted concentration of half-maximal effect
Outline: as §3

[10] = qHTS of pediatric cancer cell lines to identify multiple opportunities for drug repurposing: Primary screen for Rh18 cells (AID 1347102); note: nearly all actives have a fitted effect of over 65% in size
Outline: as §3

[11] = qHTS of pediatric cancer cell lines to identify multiple opportunities for drug repurposing: Primary screen for OHS-50 cells (AID 1347103); note: nearly all actives have a fitted effect of over 40% in size; note: potency is the fitted concentration of half-maximal effect
Outline: (§4)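 Cells (500-1,000/well) rested 5 h, then received compounds for 48 h; metabolically active cells were measured by CellTiter-Glo luminescence. Final concentrations spanned up to 46 µM (MIPE, 11-point) or 0.59 nM-46 µM (NPC, 8-point) in primary screens, 11-point in follow-ups.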

[12] = qHTS of pediatric cancer cell lines to identify multiple opportunities for drug repurposing: Primary screen for RD cells (AID 1347104); note: nearly all actives have a fitted effect of over 55% in size; note: potency is the fitted concentration of half-maximal effect
Outline: as §2

[13] = qHTS of pediatric cancer cell lines to identify multiple opportunities for drug repurposing: Primary screen for MG 63 (6-TG R) cells (AID 1347105); note: nearly all actives have a fitted effect of over 50% in size
Outline: as §2

[14] = qHTS of pediatric cancer cell lines to identify multiple opportunities for drug repurposing: Primary screen for SK-N-MC cells (AID 1347093); note: potency is the fitted concentration of half-maximal effect
Outline: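 Metabolically active cells were quantified by ATP-dependent luminescence (CellTiter-Glo, 15 min at room temperature) following 48 h treatment. Cells had been plated at 500-1,000 per well and settled for 5 h beforehand.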

[15] = qHTS of pediatric cancer cell lines to identify multiple opportunities for drug repurposing: Primary screen for NB-EBc1 cells (AID 1347095); note: potency is the fitted concentration of half-maximal effect
Outline: as §2

[16] = qHTS of pediatric cancer cell lines to identify multiple opportunities for drug repurposing: Primary screen for Saos-2 cells (AID 1347097); note: nearly all actives have a fitted effect of over 40% in size; note: potency is the fitted concentration of half-maximal effect
Outline: as §2

[17] = qHTS of pediatric cancer cell lines to identify multiple opportunities for drug repurposing: Primary screen for SK-N-SH cells (AID 1347098); note: nearly all actives have a fitted effect of over 65% in size; note: potency is the fitted concentration of half-maximal effect
Outline: as §4

[18] = qHTS of pediatric cancer cell lines to identify multiple opportunities for drug repurposing: Primary screen for BT-12 cells (AID 1347101); note: nearly all actives have a fitted effect of over 25% in size; note: potency is the fitted concentration of half-maximal effect
Outline: as §4

Measured: Potency

C=C1C(=O)OC(CCCCCCCC)C1C(=O)O (stereo not drawn)
active: [4] 20.9 µM
inactive: [1] | [2] | [3] | [5] | [6] | [7] | [8] | [9] | [10] | [11] | [12] | [13]

N[C@@]1(C(=O)O)CS(=O)(=O)[C@H]2[C@H](C(=O)O)[C@H]21
inactive: [1] | [2] | [3] | [4] | [15] | [7] | [16] | [17] | [10] | [13]
active: [5] 1.87 µM | [14] 18.7 µM

CC(C)(C(=O)NCC(F)(F)C(F)(F)F)C(=O)N[C@@H]1C(=O)Nc2ccccc2-c2ccccc21
inactive: [1] | [2] | [7] | [10] | [13]
active: [3] 18.7 µM | [4] 1.05 µM | [5] 0.0935 µM | [14] 3.72 µM | [6] 0.769 µM | [15] 4.69 µM | [11] 1.53 µM

CC(C)(C)OC(=O)N[C@H]1CCCCCC=C[C@@H]2C[C@@]2(C(=O)NS(=O)(=O)C2CC2)NC(=O)[C@@H]2C[C@@H](OC(=O)N3Cc4cccc(F)c4C3)CN2C1=O
inactive: [1] | [2] | [3] | [4] | [5] | [6] | [15] | [7] | [17] | [8] | [9] | [10] | [11] | [12]
active: [14] 29.6 µM

C[C@]12CC[C@@H]3c4ccc(O)cc4CC[C@H]3[C@H]1C[C@@H](O)[C@H]2O
inactive: [1] | [2] | [3] | [4] | [6] | [7] | [16] | [9] | [10] | [11] | [12] | [13]

O=c1cc(N2CCOCC2)oc2c(-c3cccc4c3sc3ccccc34)cccc12
inactive: [2] | [17]
active: [1] 18.7 µM | [3] 18.7 µM | [4] 5.9 µM | [5] 14.8 µM | [14] 5.26 µM | [6] 21.7 µM | [15] 8.33 µM | [16] 18.7 µM | [9] 14.8 µM | [18] 24.3 µM | [11] 7.69 µM | [12] 13.2 µM

COc1ccc(-c2coc3cc(O)ccc3c2=O)cc1
inactive: [1] | [2] | [3] | [4] | [14] | [6] | [15] | [7] | [16] | [17] | [8] | [9] | [10] | [11] | [12]

CN[C@@H](C)C(=O)N[C@H]1CN(C(=O)CC(C)C)CC[C@H]2CC[C@@H](C(=O)NC(c3ccccc3)c3ccccc3)N2C1=O
inactive: [1] | [2] | [7]
active: [3] 2.35 µM | [4] 0.935 µM | [14] 0.372 µM | [6] 0.153 µM | [15] 2.96 µM | [16] 0.296 µM | [18] 0.485 µM | [11] 0.243 µM

COc1ccc2cccc(CCNC(C)=O)c2c1
inactive: [1] | [2] | [3] | [4] | [14] | [6] | [15] | [7] | [16] | [17] | [18] | [10] | [11] | [12] | [13]

N#C[C@H]1C[C@H]2C[C@@H]2N1C(=O)[C@@H](N)C12CC3CC(CC(O)(C3)C1)C2
inactive: [1] | [2] | [3] | [4] | [5] | [6] | [15] | [7] | [18] | [10] | [11] | [12]
active: [17] 24.1 µM

CC(C)(C)COc1ccc(-n2cc(C(=O)O)cn2)cc1C#N
inactive: [1] | [2] | [3] | [4] | [6] | [7] | [16] | [9] | [18] | [12]

CCCCC1C(=O)N(c2ccccc2)N(c2ccccc2)C1=O
inactive: [1] | [2] | [3] | [4] | [6] | [15] | [7] | [17] | [9] | [18] | [10] | [11] | [12]

OC[C@@H](O)[C@H](O)[C@H](O)[C@@H](O)CO
inactive: [1] | [2] | [3] | [4] | [14] | [6] | [15] | [7] | [16] | [17] | [9] | [10] | [11] | [12]

O=C(O)[C@H]1O[C@H](Oc2cc3oc(-c4ccccc4)cc(=O)c3c(O)c2O)[C@H](O)[C@@H](O)[C@H]1O
inactive: [1] | [2] | [3] | [4] | [5] | [6] | [15] | [7] | [17] | [9] | [18] | [12] | [13]
active: [8] 0.118 µM
